Reference: PubChem BioAssay AID720690 (Broad Institute, 2013)
Entries with a potency or affinity are not part of this list. Unmarked numbers belong to inactive results.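 How the source made its calls: active means every repeat run showing a signal drop whose fitted half-maximal concentration is at most twice the top tested concentration; inconclusive means repeat runs disagree, or flat partial drop, or poor fit; inactive means the rest.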

assay: general mammalian cell viability loss – activator set, cherry-pick, cytotoxicity control for miR-122 modulator project, dose response (AID 720690); conditions: HEK293T viability, CellTiter-Glo luminescence, 48 h; series mostly up to 26 µM; activity change, negative = cytotoxicity: at the top concentration;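 further: 0% = neutral control wells and -100% = MG132 cytotoxic control wells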

Row | SMILES | activity change, negative = cytotoxicity
1 | CCCNC(=O)Nc1ccc2c(c1)C(=O)N(C)[C@@H]1CC[C@@H](CC(=O)NCC3CCCCC3)O[C@H]1CO2 | -5.32%
2 | C=CCc1c(OC)ccc2ccc(=O)oc12 | 10.4%
3 | CCN(C[C@@H]1[C@@H](c2ccc(C3=CCCCC3)cc2)[C@@H](CO)N1CC1CC1)C(C)=O | -22.1%
4 | CCC(=O)NC[C@@H]1[C@@H](c2ccc(C3=CCCC3)cc2)[C@@H](CO)N1C(C)=O | 4.93%
5 | COC(=O)C[C@@H]1CC[C@@H]2[C@H](COc3ccc(NC(=O)c4cc(F)cc(F)c4)cc3C(=O)N2C)O1 | -17.8%
6 | CN1C(=O)c2cc(NC(=O)c3cccs3)ccc2OC[C@@H]2O[C@@H](CC(=O)N3CCOCC3)CC[C@H]21 | 4.42% [at 23.5 µM]
7 | CN(C)c1ncnc2c1ncn2C1OC(CO)C(O)C1O (centres undefined) | -19.5%
8 | COC(=O)C[C@@H]1CC[C@@H]2[C@@H](COc3ccc(NC(=O)c4cscn4)cc3C(=O)N2C)O1 | 2.84%
9 | Cc1nn(C)cc1NC(=O)C[C@@H]1CC[C@H]2[C@@H](COc3ccc(NC(=O)Nc4cccc(Cl)c4)cc3C(=O)N2C)O1 | 3.14%
10 | C/C=C/c1ccc2c(c1)O[C@H](CN(C)C(=O)c1cnccn1)[C@H](C)CN([C@@H](C)CO)S2(=O)=O | -5.55%
11 | COCC(=O)N(C)C[C@@H]1[C@H](c2ccc(-c3ccccc3)cc2)[C@@H](CO)N1C(C)=O | -14.3%
12 | CCCNC(=O)Nc1ccc2c(c1)C(=O)N(C)[C@H]1CC[C@H](CC(=O)NC3CCC3)O[C@H]1CO2 | -0.002%
13 | Cc1onc(-c2ccccc2)c1C(=O)NCc1ccccn1 | -9.52%
14 | Cc1ccc(S(=O)(=O)Nc2ccc3c(c2)C(=O)N(C)[C@@H]2CC[C@H](CC(=O)NCCc4ccncc4)O[C@@H]2CO3)cc1 | -5.75%
